The record followed here is PubChem BioAssay.

Calls of active or inactive are those of the source. Unless noted, how the calls were made is not given here.

Test [1] in a line: resazurin metabolic signal in HepG2 cells – cell-based, resazurin fluorescence, 24 h, PK04 Diversity Set, profiling panel (AID 1172). Further: test concentration not given here. Conditions: HepG2 viability, higher = more signal.
Test [2] in a line: budding yeast growth changes without added modifier – OD600, strain BY4716, 24 h, basal condition, primary screen (AID 1173). Conditions: S. cerevisiae BY4716 growth, OD600, 24 h; higher = more signal, called active from +8 up or from −8 down.
The nature of test [3]: viability profiling in MM1S myeloma cells – cell-based, resazurin fluorescence, basal, 24 h, PK04 Diversity Set, profiling panel (AID 1174).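 Further: MM1S multiple myeloma cell line; test concentration not given here.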 The settings on record: higher = more signal, called active from +8 up or from −8 down. On the technique in general: The colour change of resazurin is a common sign of viable cells or microbes.
The target of test [4] is Dihydroorotate dehydrogenase (quinone), mitochondrial (Plasmodium falciparum (isolate 3D7)) (UniProt Q08210). Nature of the test: inhibition of P. falciparum DHODH – biochemical, C-terminal His tag, absorbance 600 nm, primary screen (AID 1175).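 Further: recombinant parasite enzyme with a five histidine tag at its C terminus; test concentration not given here.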 The settings on record: PfDHODH enzyme, DCIP absorbance 600 nm; higher = more signal, called active from +8 up or from −8 down.
Test [5] is described as follows: inhibition of PAO1 biofilm formation – strain PAO1, LB-PBS medium, absorbance 600 nm, primary screen (AID 1176). Further: test concentration not given here. Conditions: P. aeruginosa PAO1 growth/biofilm, A600, 12 h; higher = more signal.
A short description of test [6]: growth modulation of vineyard yeast isolate – strain RM11-1a, OD600, basal, 24 h, primary screen (AID 1177).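 Further: cultures grown under basal conditions with no added stressor; test concentration not given here.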 The settings on record: S. cerevisiae RM11-1a growth, OD600, 24 h; higher = more signal, called active from +8 up or from −8 down.
A short description of test [7]: growth of efflux-deficient E. coli DRC39 – strain DRC39, OD650, 24 h, E. coli filamentation inducers, primary screen (AID 1178).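 Further: growth measured as culture turbidity by optical density at 650 nm; test concentration not given here.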 The settings on record: E. coli DRC39 acrAB, higher = more signal, called active from +8 up or from −8 down.
A short description of test [8]: growth of efflux-deficient E. coli DRC39 – strain DRC39, OD650, 48 h, E. coli filamentation inducers, primary screen (AID 1179).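 Further: screen aims at cell division blockers that make cells filament.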 The settings on record: E. coli DRC39 delta-acrAB growth, higher = more signal, called active from +8 up or from −8 down.
Test [9] can be described thus: viability profiling in RPMI8226 myeloma cells – cell-based, resazurin fluorescence, basal, 24 h, PK04 Diversity Set, profiling panel (AID 1180).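 Further: RPMI8826 multiple myeloma cell line at 5000 cells per well; test concentration not given here.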 The settings on record: higher = more signal.
Test [10] concerns the target E3 ubiquitin-protein ligase XIAP (Homo sapiens) (UniProt P98170). Nature of the test: small molecules binding XIAP protein – biophysical, small-molecule microarray, fluorescence 635 nm, primary screen (AID 1181).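 Further: score merges 667 nm emission and signal to noise over triplicate slides.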 The settings on record: higher = more signal.

Chain of E3 ubiquitin-protein ligase XIAP (Homo sapiens) (P98170 whole entry, looked up): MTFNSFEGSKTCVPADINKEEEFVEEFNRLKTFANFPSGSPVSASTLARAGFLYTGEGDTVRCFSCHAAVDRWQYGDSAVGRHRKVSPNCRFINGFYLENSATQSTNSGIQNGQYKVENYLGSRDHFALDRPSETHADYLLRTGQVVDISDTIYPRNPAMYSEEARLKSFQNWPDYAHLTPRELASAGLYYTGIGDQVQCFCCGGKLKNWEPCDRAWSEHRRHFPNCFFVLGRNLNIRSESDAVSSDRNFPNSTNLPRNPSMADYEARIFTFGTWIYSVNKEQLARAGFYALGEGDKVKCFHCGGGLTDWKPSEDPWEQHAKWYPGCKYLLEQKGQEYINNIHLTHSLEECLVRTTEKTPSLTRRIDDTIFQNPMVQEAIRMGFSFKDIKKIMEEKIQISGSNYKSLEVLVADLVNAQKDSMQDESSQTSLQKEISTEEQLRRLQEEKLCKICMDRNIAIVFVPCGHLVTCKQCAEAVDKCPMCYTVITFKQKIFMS
Chain of Dihydroorotate dehydrogenase (quinone), mitochondrial (Plasmodium falciparum (isolate 3D7)) (Q08210 whole entry, looked up): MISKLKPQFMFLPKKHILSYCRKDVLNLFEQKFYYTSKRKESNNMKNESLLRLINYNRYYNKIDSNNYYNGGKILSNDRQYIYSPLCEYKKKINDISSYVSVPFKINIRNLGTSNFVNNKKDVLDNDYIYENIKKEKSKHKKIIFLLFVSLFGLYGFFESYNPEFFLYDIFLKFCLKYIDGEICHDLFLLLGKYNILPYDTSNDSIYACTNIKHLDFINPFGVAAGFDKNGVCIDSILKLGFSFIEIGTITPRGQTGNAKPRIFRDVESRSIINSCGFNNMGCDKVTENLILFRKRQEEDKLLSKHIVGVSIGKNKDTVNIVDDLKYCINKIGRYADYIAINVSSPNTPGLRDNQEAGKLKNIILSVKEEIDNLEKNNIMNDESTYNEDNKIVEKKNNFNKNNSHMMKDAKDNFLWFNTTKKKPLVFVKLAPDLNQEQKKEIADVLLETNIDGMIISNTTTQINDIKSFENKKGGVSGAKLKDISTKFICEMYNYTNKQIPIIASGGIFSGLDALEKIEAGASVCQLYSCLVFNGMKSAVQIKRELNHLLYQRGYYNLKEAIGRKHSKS

`CC(C)C(=C=CC[C@H](O)c1cccc(OCCO)c1)C[C@H](O)c1ccccn1`: the z-score is 1.91 in test [1]; 0.589 (inactive) in test [2]; 0.106 (inactive) in test [3]; 0.625 (inactive) in test [5]; -0.69 (inactive) in [6]; 1.61 (inactive) in test [7]. Further, the z-score in test [8] was 1.5 (inactive); in test [9], 0.681. In addition, the composite z-score in test [4] was -0.332 (inactive); in test [10], 0.0436.
On to `CCCCC=C[C@@H](NC(=O)C(C)(C)C)c1ccccc1`, for which the z-score in [1] is -1.12; in [2] it was 2.43 (inactive); in test [3], -2.58 (inactive); in test [5], 0.563 (inactive); in [6] it was 2.07 (inactive); in test [7], -0.275 (inactive). The z-score in test [8] is -0.0819 (inactive); in test [9], -3.59. The composite z-score is 0.507 (inactive) in [4] and -0.0095 in test [10].
Regarding `COCCCNC(=O)[C@@]1(CCC(=O)OC(C)(C)C)N=C(c2ccc(OCCCO)cc2)O[C@H]1c1ccccc1`, the z-score is -0.464 in test [1]; 1.12 (inactive) in test [2]; 0.34 (inactive) in test [3]; -0.568 (inactive) in [5]; 0.795 (inactive) in test [6]; 0.267 (inactive) in test [7]. Also, the z-score in test [8] was 1.22 (inactive); in test [9], 0.137. Further, the composite z-score in test [4] was -1.1 (inactive); in test [10], -0.171.
In the case of `O=C(NCC(F)(F)F)[C@@H]1c2ccccc2C(=O)N(Cc2cc(C(F)(F)F)cc(C(F)(F)F)c2)[C@H]1c1ccc(CO)cc1`, the z-score was 0.0606 in [1]; 1.26 (inactive) in [2]; 0.885 (inactive) in test [3]; -0.0249 (inactive) in test [5]; 0.378 (inactive) in [6]; 0.783 (inactive) in test [7]. The z-score in [8] is 1.41 (inactive); in [9], 1.1. For the same compound, the composite z-score was 0.398 (inactive) in [4] and 0.295 in test [10].
As for `CO[C@H]1O[C@H](CO)[C@@H](OC(=O)Nc2cccc(F)c2)[C@H](OC(=O)c2cc3ccccc3[nH]2)[C@H]1OC(=O)c1cc2ccccc2[nH]1`, the z-score in test [1] was -2.49; in [2] it was -0.21 (inactive); in [3], -2.63 (inactive); in [5] it was 1.1 (inactive); in test [6], -0.67 (inactive); in [7] it was 0.181 (inactive). In addition, the z-score is 1.02 (inactive) in [8] and -2.46 in test [9]. Moreover, the composite z-score is -0.603 (inactive) in test [4] and 0.331 in test [10].
On to `CCCC=C(CCC)[C@@H](NC(=O)c1ccc(C(=O)OC)cc1)c1ccc(C(=O)OC)cc1`, for which the z-score was -0.179 in [1]; 1.24 (inactive) in test [2]; -0.64 (inactive) in [3]; 1.1 (inactive) in [5]; 1.55 (inactive) in [6]; -1.1 (inactive) in test [7]. The z-score was -0.486 (inactive) in test [8] and -0.358 in test [9]. The composite z-score in test [4] is 0.138 (inactive); in [10], 0.0627.
With `COc1ccc(NN2C(C(O)c3ccc(F)cc3)C=CC3C(=O)N(C4CCCCC4)C(=O)C32)cc1` (stereo not given), the z-score is -0.598 in test [1]; 0.0789 (inactive) in test [2]; -0.209 (inactive) in [3]; 1.68 (inactive) in [5]; 0.816 (inactive) in test [6]; -0.385 (inactive) in test [7]. Also, the z-score is -0.0595 (inactive) in test [8] and -0.352 in test [9]. The composite z-score was -0.328 (inactive) in test [4] and -0.0726 in test [10].
With `C[N+](C)(C)CCCC[C@@H]1NC(=O)[C@H]2C[C@@H](C(=O)NCCCCCN)[C@@H](c3ccc(O)cc3)N2C1=O`, the z-score was 0.372 in [1]; -0.589 (inactive) in test [2]; 0.715 (inactive) in test [3]; -1.14 (inactive) in test [5]; -0.683 (inactive) in test [6]; 0.553 (inactive) in test [7]. In addition, the z-score in test [8] was 0.751 (inactive); in test [9] it was 1.24. Besides, the composite z-score is -1.86 (inactive) in test [4] and 0.0017 in test [10].
As to `O=C1N(Cc2ccccc2)c2ccccc2C[C@@]12N=C(c1ccc(OCCCO)cc1)O[C@H]2c1ccccc1`, the z-score in test [1] is -0.449; in test [2] it was -1.21 (inactive); in test [3] it was -2.11 (inactive); in [5], 2.26 (inactive); in test [6] it was 1.18 (inactive); in [7], 0.0946 (inactive). The z-score in test [8] was -0.928 (inactive); in [9] it was -1.69. Besides, the figures for the composite z-score in test [4] and in test [10] were 0.318 (inactive) and 0.0918, respectively.
`CCOC(=O)C1=CCC(c2ccncc2)N(S(=O)(=O)c2ccc(C)cc2)C1` (stereo not given): the z-score in [1] was -0.226; in test [2], -0.867 (inactive); in test [3] it was -1.14 (inactive); in test [5], -0.433 (inactive); in test [6] it was -0.364 (inactive); in test [7], -0.0978 (inactive). The z-score in [8] was 0.737 (inactive); in test [9], -1.25. The composite z-score in test [4] is -1.2 (inactive); in [10] it was -0.197.
With `CCCC[C@@H](O)C1=C(C)Cn2c(=O)n(-c3ccccc3)c(=O)n2[C@H]1CO`, the z-score is -0.256 in [1]; -1.82 (inactive) in test [2]; -0.0268 (inactive) in [3]; 0.413 (inactive) in [5]; -1.88 (inactive) in test [6]; 0.514 (inactive) in test [7]. The figures for the z-score in test [8] and in test [9] were 0.715 (inactive) and -0.0486, respectively. In addition, the composite z-score in test [4] was -1.06 (inactive); in test [10], -0.249.
Turning to `C=CC[C@]1(C(=O)NCC(O)CO)N=C(c2ccc(OCCCO)cc2)O[C@H]1c1ccccc1CN=[N+]=[N-]` (stereo not given in full), the z-score was -0.766 in [1]; -0.432 (inactive) in test [2]; -1.51 (inactive) in [3]; 1.27 (inactive) in [5]; 0.244 (inactive) in test [6]; -0.363 (inactive) in [7]. Besides, the z-score in [8] was 0.196 (inactive); in test [9], -0.566. Moreover, the composite z-score in [4] was -0.0887 (inactive); in [10] it was -0.0136.
On to `C[C@H]1C2[C@H](Cc3ccccc3)NC(=O)[C@]23C(=O)N[C@@H](Cc2ccccc2)C(=O)N2CCC[C@H]2C(=O)NC/C=C/CC/C=C/C3[C@@H]2O[C@]12C` (stereo not given in full), for which the z-score in test [1] is -0.661; in [2] it was 0.321 (inactive); in test [3], -0.299 (inactive); in test [5] it was 0.355 (inactive); in test [6] it was -0.0615 (inactive); in test [7], 0.159 (inactive). For the same compound, the z-score in [8] is -0.882 (inactive); in test [9] it was -0.39. Further, the values for the composite z-score in test [4] and in [10] were -0.0587 (inactive) and -0.0663, respectively.
